Each sequence was assayed against PLEKHN1 (assay: pooled miR-30 sensor sort-seq; sequence = guide strand). Settings: shRNA.
Work on TAGCTCCAGGTAGCAGTCGCTG yielded a sensor-assay potency score (higher = more potent) of -1.67.
With TTCTCCTCCAGGTTGATGTGGA the sensor-assay potency score (higher = more potent) was -0.466.
Work on TAGCTGGCGCACACCACGCGGA yielded a sensor-assay potency score (higher = more potent) of -1.23.
TAGCAGTCGCTGACATCCTGGC was tested, and the sensor-assay potency score (higher = more potent) was -0.66.
TCGCTGGTTCTCCAGGTCCAGG gave a sensor-assay potency score (higher = more potent) of -2.
TTCTTGGAGAGCAAGTAGGGGC showed a sensor-assay potency score (higher = more potent) of -0.773.
TTTCTGGAGAAGGAGGCCCGGA showed a sensor-assay potency score (higher = more potent) of -1.45.
For TGAAATGTGAGTCCTTCCGAGC, the sensor-assay potency score (higher = more potent) was -1.13.

The sequences below were run against PLK1S1 in the same assay as above. Settings: shRNA.
TAGATGAAAAACTAGCTTCCGA showed a sensor-assay potency score (higher = more potent) of -0.0275.
TTCAGATTCACATATTTCCTTC was tested, and the sensor-assay potency score (higher = more potent) was -0.129.
With TAGTTTTACATATTTCAGCTTA the sensor-assay potency score (higher = more potent) was -0.42.
Sequence TTTGAGCATAGCATCTTCTTAA has a sensor-assay potency score (higher = more potent) of -0.677.
TTGGTTTCGAGTATGAGCCTTC gave a sensor-assay potency score (higher = more potent) of 0.232.
Sequence TTGAGTCTCATATTCGAGCTTC has a sensor-assay potency score (higher = more potent) of 0.47.
TATTTCAGCTTAACTCTGCATG gave a sensor-assay potency score (higher = more potent) of -0.461.
In the case of TATTCTGAAACTGGTATCGGAG, the sensor-assay potency score (higher = more potent) is reported as -0.809.
Sequence TTTGTCTCGAATGCACCGCTGC has a sensor-assay potency score (higher = more potent) of -0.55.
Sequence TTGTACTACACAGCTGTCTGTC has a sensor-assay potency score (higher = more potent) of -0.193.
In the case of TATTCCACTATTGTCATTCAGA, the sensor-assay potency score (higher = more potent) is reported as -0.697.

Each sequence was assayed against PLN in the same assay as above. Settings: shRNA.
With TTTCACAAAGAAACTCTTCTAC the sensor-assay potency score (higher = more potent) was 0.725.
For TTTGACGTGCTTGTTGAGGCAT, the sensor-assay potency score (higher = more potent) was 0.851.
In the case of TTGAGGCTCTTCTTATAGCTGA, the sensor-assay potency score (higher = more potent) is reported as -0.603.
Work on TTAATCTTGACCTTTTCACAAA yielded a sensor-assay potency score (higher = more potent) of -1.35.
Sequence TAAGATGAGACAGAAATTGATA has a sensor-assay potency score (higher = more potent) of -0.754.
TATAGCTGAGCGAGTGAGGTAT showed a sensor-assay potency score (higher = more potent) of -0.0267.
TTAGTCTTAATCTTGACCTTTT showed a sensor-assay potency score (higher = more potent) of -0.719.
For TCTGTAGCTTTTGACGTGCTTG, the sensor-assay potency score (higher = more potent) was -0.521.
TTGTTTTCCTGTCTGCATGGGA gave a sensor-assay potency score (higher = more potent) of 0.161.
TTGACGTGCTTGTTGAGGCATT gave a sensor-assay potency score (higher = more potent) of -0.832.
TAGCTTTTGACGTGCTTGTTGA showed a sensor-assay potency score (higher = more potent) of -0.611.
For TTTAGTCTTAATCTTGACCTTT, the sensor-assay potency score (higher = more potent) was -0.026.

Each sequence was assayed against PLS1 in the same assay as above. Settings: shRNA.
TTTGCTTTTTAATTCTTGCATT showed a sensor-assay potency score (higher = more potent) of -1.04.
Work on TTAACAATGCAATCAGAGCTTC yielded a sensor-assay potency score (higher = more potent) of -0.361.
For TTAGTGACACAAACTCTTCAAA, the sensor-assay potency score (higher = more potent) was -0.919.
For ATTCCTTTCATTTAGGTCCTGC, the sensor-assay potency score (higher = more potent) was 0.408.
TTAAGAGTCTGATTGACCCATT showed a sensor-assay potency score (higher = more potent) of -0.779.
TTTATCTGCTTCTTGAAGCATG showed a sensor-assay potency score (higher = more potent) of -0.495.
Work on TATCTTTGCTTTTTAATTCTTG yielded a sensor-assay potency score (higher = more potent) of -0.576.
Sequence TTTAAGAGTCTGATTGACCCAT has a sensor-assay potency score (higher = more potent) of 0.465.
TTCCTTGCTCTCTCCTTCCAGT showed a sensor-assay potency score (higher = more potent) of -0.4.

Source: the OligoGym collection
Note: reference of the scale not given here.
